# The list is not random: actives were taken first. Their share in the collection is about 21%.
# Pf growth 96h – P. falciparum growth inhibition at 96 hours. P. falciparum luciferase reporter growth, 96 h. AID 504834. Potency, µM (titrated, usually from 28.7 µM), inactives show at the top dose activity change, negative = inhibition, actives largely listed as inhibitors. 320,000 tested, 6.9% active; also: potency is read from the fitted curve at half-maximal effect; % is scaled to controls: 0 for no effect and ±100 for the full control effect
#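 Compounds incubated with erythrocytes infected by luciferase-expressing P. falciparum (2% hematocrit, 0.05% parasitemia final) for 96 hours, 37 C in 5% CO2. Growth inhibition scored as decreased luciferase luminescence.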
# CHX counter – counter-screen for Shiga toxin inhibitors: cycloheximide protein synthesis inhibition; 300,000 tested, 12% active; cell reporter, cycloheximide protein synthesis inhibition counterscreen; AID 2314; max response, %; in the data active = max response mostly above about 13%, no sharp cut-off; inactive = mostly below about 14%; also: read at 38.3 µM for the half of the compounds with a filed dose; 0% is about no effect
# Pf growth 48h – inhibits P. falciparum growth in the first generation, 48 h; P. falciparum luciferase growth in erythrocytes, 48 h; Potency, µM (top dose mostly 28.7 µM), for the others: at the highest dose activity change, negative = inhibition, most hits filed as inhibitors; 310,000 tested, 5.9% active; AID 504832; also: potency is read from the fitted curve at half-maximal effect; % is scaled to controls: 0 for no effect and ±100 for the full control effect
#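 Growth was read as firefly luciferase luminescence after a 48 h, 37 C, 5% CO2 exposure of compounds to reporter-bearing P. falciparum cultures (0.1% parasitemia, 2% hematocrit final) in Albumax-supplemented RPMI 1640.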
# Shiga toxin inh – Shiga toxin inhibition; Vero cells, Shiga toxin protein synthesis inhibition reporter; inhibition, % at 38.7 µM; 290,000 tested, 9.2% active; AID 2315; in the data active = inhibition mostly above about 28%, no sharp cut-off; inactive = mostly below about 43%; also: 0% is about no effect
# Active calls of the source: *; ? = inconclusive; / = no result shown; [ ] = another dose, or the depositor's remark. Unless noted, calls follow the shape of the dose curve; as a rule, active = well fitted inhibition curve with a large enough effect; inconclusive = small, poorly fitted or top-dose-only effect, or another doubt; inactive = no such curve, though single readings can be large or run the other way.
SMILES,Pf growth 96h,CHX counter,Pf growth 48h,Shiga toxin inh
CC(C)[C@H](NC(=O)[C@@H]1Cc2ccccc2CN1)C(=O)Nc1ccc2c(c1)OCO2,?,23*,?,37
COc1ccc(CC(=O)NCC2CCCN(Cc3ccccc3Cl)C2)cc1 (stereo not drawn),184%,-3,-17%,-8
O=C(NCCSc1c(-c2ccccc2)[nH]c2ccccc12)c1cc2ccccc2oc1=O,-28%,-4,-16%,-5
CCCOc1ccc(C(=O)NC(=S)NCc2cccnc2)cc1,-19%,-1,7%,14
O=C(NC1CCCC1)C(c1ccccc1)N(Cc1ccccc1)C(=O)c1csnn1 (stereo not drawn),?,-4,?,-8
CC(C)NC(=O)c1ccc(C(C)C)cc1,6%,18*,19%,35
CCN(CC)C(=O)CSc1nc2ccccc2c(=O)n1CCC(=O)NCc1ccc(F)cc1,?,3,9.3µM*,9
COc1cc(CN2CCN(C(c3ccccc3)c3ccccc3)CC2)cc(OC)c1OC,4.7µM*,-1,?,-1
Cc1oc(-c2cccs2)nc1CS(=O)CC(=O)NCCCN1CC(C)CC(C)C1 (stereo not drawn),12µM*,-4,/,3
Fc1cccc(Cl)c1CSc1ccc(-c2cccnc2)nn1,?,36*,27%,143*
CCn1cc(/C=C(\NC(=O)c2ccccc2Cl)C(=O)N2CCN(C)CC2)c2ccccc21,-5%,-4,?,-6
COc1ccc(S(=O)(=O)N2CCCCC2)cc1NC(=O)c1ccc([N+](=O)[O-])o1,6.6µM*,23*,?,44*
O=C(COc1ccccc1F)Nc1ccc(N2CCOCC2)cc1N1CCOCC1,-28%,/,?,/
C#CCOCCOCCOCCNc1nc(N2CCOCC2)nc(N2CCN(C(=O)CCCCCCCCCCNC(=O)[C@@H](CCC(=O)O)n3cc(CCCCCN)nn3)CC2)n1,?,/,15µM*,/
COc1ccc(NC(=O)c2ccc(S(=O)(=O)N3CCCCC3)cc2)c(OC)c1,-3%,2,-18%,3
COC(=O)[C@@H](NC(=O)c1cc(COc2cncc(Cl)c2)on1)c1ccccc1,-9%,40*,10%,34
CCc1cc2c(=O)oc(-c3ccc(F)cc3)nc2s1,12%,1,22%,-6
CC(=O)Nc1ccc2c(CSc3nnc(N)s3)cc(=O)oc2c1,?,5,-17%,9
CCOC(=O)c1sc(NC(=O)CSc2nnc(C)s2)c(C(=O)OCC)c1C,?,-4,9.3µM*,-4
Brc1ccc(C2=Nn3cnnc3SC2)cc1,?,-2,154%,22
CC(C)(C)c1nn(-c2ccccc2)c2[nH]c(=O)c(C=O)cc12,155%,7,?,-11
Cc1cc(Nc2nnnn2-c2ccccc2)n(-c2ccc(Cl)cc2)n1,/,-1,4.7µM*,-5
CCOc1ccccc1NC(=O)COc1coc(CN2CCc3ccccc3C2)cc1=O,13µM*,/,-15%,/
O=C(Nn1c(SCc2cccc([N+](=O)[O-])c2)nc2ccccc2c1=O)c1ccccc1,6%,81*,179%,123*
Nc1nc(NCCN2CCOCC2)nc(NCc2ccccc2)c1[N+](=O)[O-],8.3µM*,1,6.6µM*,-11
SMILES,Pf growth 96h,CHX counter,Pf growth 48h,Shiga toxin inh
CCCn1cc(SCC(=O)Nc2ccc3c(c2)OCO3)c2ccccc21,10µM*,-1,?,17
CC1=C/C(=N\OS(=O)(=O)c2ccccc2)C(C(C)C)=CC1=O,11%,21*,?,37
CCCc1nc(SC)[nH]c(=O)c1C,11%,-3,1%,-5
Cn1c(-c2ccc(C=O)s2)nc2c3ccccc3c3ccccc3c21,10%,7,/,-6
CC(C)CNC(=O)COc1ncnc2sccc12,9%,1,14%,-13
Cc1noc(C)c1COc1ccc(C(=O)NNC(=O)c2ccccc2O)cc1,?,/,0%,/
Cc1n[nH]c(=O)n1-c1ccc(OC(F)(F)F)cc1,72%,1,?,-4
CCN1CCN(Cc2ccc(NC(=O)c3cc(NC(=O)N4CCNC4=O)cc(OC)c3)cc2C(F)(F)F)CC1,4.1µM*,-4,5.2µM*,-4
CCOC(=O)C1CCCCN1C(=O)c1ccc2nc(Cc3ccc(OC)cc3)oc2c1 (stereo not drawn),?,6,?,12
COc1ccc2c(c1)[nH]c1c(=O)n(/N=C/c3ccc(OC)c(COc4ccccn4)c3)cnc12,14%,6,25%,67*
COc1cc(NC(=O)C(=O)NCCN2CCNCC2)c(OC)cc1Cl,?,4,14%,18
Cc1ccc(C2CCN(C(=S)Nc3cccc(C)c3)C2)cc1 (stereo not drawn),-19%,20*,-26%,34*
CSc1ncccc1C(=O)N1CCCC(Nc2ccc(C)c(C)c2)C1 (stereo not drawn),39%,-3,-18%,-5
N#Cc1nc(-c2ccco2)oc1NCc1cccnc1,67%,-4,-10%,9
COc1ccc(C(=O)N2CCCC(CNC(=O)c3ccc(F)cc3)C2)cc1OC (stereo not drawn),?,25*,10%,3
c1ccc(N2CCN(Cc3cn4cccnc4n3)CC2)cc1,-13%,-2,/,-3
Cc1cccc(N2CCN(C3CCCCC3NS(=O)(=O)c3ccccc3)CC2C)c1 (stereo not drawn),25%,2,?,-4
COC(=O)c1cc[n+](CC(=O)c2ccccc2)cc1,/,26*,23%,24

# Compound activity: PubChem BioAssay, National Center for Advancing Translational Sciences (NCATS)
